Assay outcomes (PubChem)
hgDAF12 agonist: activates the H. glycines DAF-12 receptor ligand-binding domain; activation, % at 6.8 µM; HEK293 GAL4-hgDAF12 UAS-luciferase reporter, agonist luminescence; normalized to butyrate control; AID 687014; 370,000 compounds, 1.8% hits;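 active means activation above a cutoff set at the mean of all screened compounds plus 3 SD, cut at about 10% in these data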
DAX1 inh-1: inhibits human nuclear receptor DAX1; 340,000 compounds, 0.99% hits; AID 504766; HEK293 Gal4-DAX1 luciferase reporter, luminescence; P51843; inhibition, % at 6.75 µM;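 active means inhibition above the mean over all tested compounds plus 3 SD, cut at about 4.2% in these data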;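 further: inhibition shows as a rise in luminescence from relieved DAX1 repression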
Target sequence (P51843 207-470 limits assumed): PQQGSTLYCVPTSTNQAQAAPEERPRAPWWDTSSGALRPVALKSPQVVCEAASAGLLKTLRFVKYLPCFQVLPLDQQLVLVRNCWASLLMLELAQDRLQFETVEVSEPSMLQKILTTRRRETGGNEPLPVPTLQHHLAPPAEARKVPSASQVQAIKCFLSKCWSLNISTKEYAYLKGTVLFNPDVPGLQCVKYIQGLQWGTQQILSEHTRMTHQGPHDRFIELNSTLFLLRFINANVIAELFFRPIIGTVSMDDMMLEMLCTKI
ssDAF12 agonist: activates DAF-12 receptor from parasite S. stercoralis | AID 652126 | 370,000 compounds, 1% hits | activation, % at 6.8 µM | HEK293 ssDAF-12/GRIP1 lit1-tk-luc reporter, luminescence; % of 3 µM dafachronic acid response;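 active means activation above the mean over all tested compounds plus 3 SD, cut at about 0.9% in these data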
PolyA inh: blocks polyadenylation in yeast reporter cells; activity score, % at 12 µM; 300,000 compounds, 0.02% hits; S. cerevisiae SKY197-pL101 polyadenylation reporter, beta-gal luminescence; efflux-impaired pdr1/pdr3 knockout yeast; score 100 = 6 SD above DMSO;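 active means lowest replicate activity score at least 50, where 100 means six control SD above control mean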;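 further: yeast exposed to compound for 9 h at 30 °C; higher score means more reporter readthrough which indicates perturbed polyadenylation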
DAX1 inh-2: blocks DAX1 repression of SF-1 activated StAR promoter; 370,000 compounds, 1.1% hits; inhibition, % at 6.8 µM; AID 652010; HEK293T StAR-luciferase reporter, SF-1/DAX-1 repression relief;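 active means inhibition above the mean over all tested compounds plus 3 SD, cut at about 3.6% in these data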;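 further: higher inhibition means more luminescence from relief of DAX-1 repression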
hcDAF12 agonist: activates DAF-12 receptor from parasite H. contortus. HEK293 hcDAF-12 lit1-tk-luc reporter, luminescence; 0% DMSO, 100% Δ7-dafachronic acid. activation, % at 6.8 µM. 370,000 compounds, 1.4% hits;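 active means activation above the mean of all tested compounds plus 3 SD, cut at about 5.5% in these data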
Hits are given with their value; - = inactive; . = no result shown. Shown are actives, neighbours in structure and some others; about 4.1% of the full set was active somewhere.

SMILES	hgDAF12 agonist	DAX1 inh-1	ssDAF12 agonist	PolyA inh	DAX1 inh-2	hcDAF12 agonist
Cc1ccc(N=Nc2c(C)[nH]n(C(N)=S)c2=O)cc1	-	-	1.0	-	-	-
COc1ccc2nc(/N=C/c3c(C)[nH]n(-c4ccc(C)cc4)c3=O)sc2c1	-	-	-	-	-	5.6
O=c1oc2ccccc2n1Cc1cccc(Cl)c1	-	6.4	-	-	-	-
CC(C)c1ccc(/C=N/Nc2ccc(C(=O)O)cc2)cc1	-	-	-	-	-	-
O=C1Nc2ccccc2N=C(c2ccc3c(c2)OCO3)C1N(C(=O)c1ccc2ccccc2c1)C1CC1 (stereo not given)	11	.	-	.	-	5.6
COc1ccc(Cc2c(-c3ccc(F)cc3)nc3c4ccccc4ccn23)c(C)c1	-	.	-	.	-	6.0
Cc1c(/C=C/C(=O)c2ccccc2O)cnn1C	13	4.5	-	-	-	-
O=[N+]([O-])c1cc(-c2ccn[nH]2)ccc1Cl	-	-	-	-	-	-
CC1CCN(c2ccccc2NC(=O)c2ccc(Br)o2)CC1	-	-	1.0	-	-	-
O=C(Nc1cccc([N+](=O)[O-])c1)c1ccc2c(c1)OCCO2	-	-	-	-	-	-
Cc1ccc2c(c1)c1c3n2CCN(CCC#N)C3CCC1 (stereo not given)	-	4.5	-	.	-	-
NC(N)=NC(=O)c1nc(Cl)c(N2CCCCCC2)nc1N	13	-	-	.	-	-
COc1ccc(C2c3[nH]c4ccccc4c3C[C@H]3C(=O)N(c4ccccc4C(=O)NCCN4CCOCC4)C(=O)N23)cc1 (stereo not given in full)	-	-	-	-	-	-
O=C(NCc1c(O)ccc2ccccc12)c1ccccc1	-	-	-	-	-	-
O=C(Nc1cccc([N+](=O)[O-])c1)c1ccc2snnc2c1	-	-	-	-	-	-
N#C/C(=C\Nc1ccc2cn[nH]c2c1)c1nc(-c2ccccc2)cs1	-	-	-	-	-	-
COc1cccc(CN2CCNC(=O)C2CC(=O)N(C)CCC2CCOCC2)c1OC (stereo not given)	-	6.1	-	-	-	-
CN(CCOC(=O)CCCc1ccccc1)C1CN(Cc2cn(Cc3ccccc3F)nn2)S(=O)(=O)C1 (stereo not given)	-	.	-	.	-	-
COc1ccc(CCNC(=O)C/C(C)=N/NC(=O)c2cnccn2)cc1	-	-	-	-	4.2	-
O=C(NC1CCS(=O)(=O)C1)/C(=C/c1ccc(Cl)cc1)NC(=O)c1ccccc1 (stereo not given)	-	4.8	-	-	-	-
Fc1ccccc1N1CCN(C2CCN(Cc3c[nH]c4ccccc34)CC2)CC1	-	-	1.3	-	-	-
C/C(=N\NC(=O)c1cccs1)c1ccc2ccccc2c1	11	-	-	-	-	-
COc1ccc(C2CC(c3ccc(OC)c(OC)c3)=NN2S(C)(=O)=O)cc1 (stereo not given)	13	4.6	-	-	-	-
CCOC(=O)CSc1nc(N)c(C#N)cc1C#N	-	-	-	-	-	-
N#CCCCc1cn(-c2cccc(-c3noc4c3C(=O)N(CC(=O)N3CCOCC3)CC4)c2)nn1	-	.	-	.	-	-
SMILES	hgDAF12 agonist	DAX1 inh-1	ssDAF12 agonist	PolyA inh	DAX1 inh-2	hcDAF12 agonist
NC(CO)(CO)COCc1ccccc1	-	-	1.3	-	-	-
NC(=O)N/N=C/c1cn(-c2ccccc2)nc1-c1cccs1	-	-	-	-	-	-
CCCCCn1nnnc1C1(C)CSCC(=O)N1Cc1ccco1 (stereo not given)	-	.	-	.	-	-
CC1CN(C(=O)COc2ccc3c(-c4ccccc4)cc(=O)oc3c2)CC(C)O1 (stereo not given)	-	-	-	.	-	-
O=C(Nc1cccc2ncccc12)c1cc([N+](=O)[O-])ccc1Cl	-	-	-	-	-	-
CN(C)/C=C/C(=O)c1cccc(Oc2ncccn2)c1	-	4.6	-	-	-	-
CCOC(=O)CCc1c(C)nc(SCc2ccc(C(=O)O)cc2)c(C#N)c1C	-	6.0	-	-	-	-
O=C(Nc1ccc2c(c1)OCO2)C1CCCCC1	-	-	-	-	4.0	-
Cc1cc[n+](C2=C([O-])c3ccccc3C(=O)/C2=N\S(=O)(=O)c2cccs2)cc1C	-	4.5	-	-	-	-
COc1ccc(CNC(=O)C2CCCN(c3nc4ccccc4o3)C2)cc1 (stereo not given)	-	.	-	.	-	-
COc1cc(-c2coc3c(C(=O)Nc4ccc(C(C)C)cc4)cccc23)ccc1O	-	.	0.9	.	4.0	5.6
CC1=C(C(=O)Nc2ccc(CC(=O)NCc3ccccc3C)cc2)SCCO1	-	-	-	-	-	-
COC(=O)c1cnn(-c2nc3c(C)cccc3s2)c1C	-	-	-	-	-	5.9
Cc1cc(NN=Cc2ccccn2)nc2ccccc12	-	.	-	.	-	-
O=c1c(-c2nnc(SCc3ccc(Cl)c(Cl)c3)o2)cccn1Cc1ccccc1	-	-	-	-	-	-
O=C(N/N=C/c1cc([N+](=O)[O-])ccc1O)C12CC3CC(CC(C3)C1)C2	-	4.2	-	-	-	-
Cc1onc(-c2c(F)cccc2Cl)c1C(=O)N=C(N)N1CCCC1	-	-	-	-	-	-
CN(/N=C/c1cccnc1)c1cnn(-c2ccc(F)c(Cl)c2)c(=O)c1Cl	-	-	-	-	-	-
O=C(CSc1nnc(-c2cccs2)o1)N1CCCCC1	12	-	-	-	-	-
Oc1[nH]c2ccccc2c1N=Nc1ccc(F)cc1	11.8	-	-	-	-	-
CC(C)C(=O)Nc1ccc(NC(=O)c2cc3ccccc3o2)cc1	-	-	-	-	-	-
Cc1ccc(-c2cc(-c3ccccc3)nc(Cl)n2)cc1	-	-	-	-	-	6.0
O=C(Nc1nc2ccc(F)cc2s1)Oc1ccccc1	-	-	-	-	-	6.5
CCCC(=O)OC[C@H]1CN(C2CCCC2)S(=O)(=O)c2c(Oc3ccc(F)cc3)cccc2O1	-	.	-	.	-	-
Cn1c(/N=C/c2cc(Cl)ccc2O)nc2ccccc21	-	.	1.6	-	-	6.5
SMILES	hgDAF12 agonist	DAX1 inh-1	ssDAF12 agonist	PolyA inh	DAX1 inh-2	hcDAF12 agonist
Cc1ccc2cc(F)c(F)c(F)c2n1	-	.	1.5	.	-	-
CN1CCN(c2ccc(NC(=O)CSc3ccccc3)cc2F)CC1	11	5.3	-	-	-	-
Cc1cccc(N2C(=O)c3cccc(Oc4ccc(Cl)cc4)c3C2=O)c1	-	5.2	-	-	-	-
O=C(CSc1nc(=O)n2ccccc2n1)NCCc1ccccc1	-	-	-	-	3.9	-
COc1ccc([C@H](C#Cc2ccccc2)CC(=O)O)cc1OC1CCCC1	-	.	-	.	-	-
O=C(NC(Cc1c[nH]c2ccccc12)C(=O)OCC(=O)c1cccc2ccccc12)c1cccs1 (stereo not given)	-	-	-	-	-	6.1
